Compound activity deposited in PubChem BioAssay by Center for Chemical Genomics, University of Michigan.
Dicer processing = inhibitors of Dicer pre-microRNA processing, primary screen, biochemical, cat-ELCCA, chemiluminescence | Endoribonuclease Dicer (Homo sapiens), Q9UPY3 | cat-ELCCA pre-miR-21 Dicer processing; active compounds read high | z-score at 25 µM | 6% of 47,000 active; in the data active means z-score above about 3, passing the limit was not always enough;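 further: plate controls were vehicle for no effect and no enzyme for full effect; higher signal means more uncleaved substrate so more Dicer inhibition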
* marks the source's active call; other numbers are inactive results. Only a selection was taken, and hits are over-represented in it overall.

SMILES | Dicer processing
O=C(CCc1nc(-c2ccc(Cl)cc2)no1)NNC(=O)c1ccccc1-n1cccc1 | -0.85
Cc1ccc2oc(-c3ccc(Br)cc3)cc(=O)c2c1 | 0.77
Cc1ncc(S(=O)(=O)C(C)(C)C)c(N)n1 | -0.51
CC(C)(C)c1ccc(S(=O)(=O)N(C(=O)c2ccncc2)c2ccc3oc(=O)sc3c2)cc1 | 6.7*
CC(=O)c1cc([N+](=O)[O-])c(Nc2ccc(Cl)cc2)s1 | 4.8*
COc1ccccc1CC(=O)Nc1ccc2ccccc2n1 | -0.4
CCn1cc(C(=O)O)c(=O)c2cc(F)c(N3CCN(S(=O)(=O)c4ccc(Cl)cc4)CC3)cc21 | 3.5*
Cc1c(C)c(C)c(C(=O)CCC(=O)O)c(C)c1C | -0.67
CN(CCc1ccccn1)Cc1cccc(F)c1 | 3.5*
O=C(OCc1nc2ccccc2s1)c1ccc([N+](=O)[O-])o1 | -0.88
Cc1ccnc(SCn2c(=S)sc3ccccc32)n1 | -3.7
Cc1cccc(C)c1NC(=S)NNC(=O)c1ccccc1C1=NCCCN1 | 0.71
COc1ccc(N2CCCCC2)c([N+](=O)[O-])c1 | -1.2
CC1(C)CC(=O)C2=C(C1)Nc1ccc3ccccc3c1C2c1ccc(F)cc1 (stereo unspecified) | -0.52
COC(=O)c1ccccc1S(=O)(=O)/C(C#N)=C/Nc1nc(C)cc(C)n1 | -0.6
Cc1ccc(N2C(=O)CC(Sc3nnc(-c4ccccc4O)o3)C2=O)cc1 (stereo unspecified) | -0.16
CC1=C(C(=O)OCc2ccccc2)C(c2cccc(O)c2)C2=C(CC(c3ccccc3)CC2=O)N1 (stereo unspecified) | 3*
CCOc1ccc2oc(C)c(C(=O)OC)c2c1 | 0.79
COc1ccc(C2CC(=O)C3=C(C2)NC(C)=C(C(=O)OC(C)C)C3c2ccccc2OC)cc1OC (stereo unspecified) | 1
O=c1[nH]c(=O)n(CCO)c2nonc12 | -0.84
CCOc1ccc(S(=O)(=O)N(C(=O)C(C)C)c2ccc3oc(=O)sc3c2)cc1 | 3.1*
CN(C)c1ccc(C(=O)c2ccccc2C(=O)O)c(O)c1 | 3.2*
CN(NC(=O)c1ccccc1Cl)c1ncc(Cl)cc1C(F)(F)F | 0.17
Nc1nc(SCCCC(=O)NCCO)nc2sc3c(c12)CCCC3 | 5.5*
COc1ccc(O)c(C2=NN3C(C2)c2cc(Cl)ccc2OC3c2ccsc2)c1 (stereo unspecified) | 1.1
SMILES | Dicer processing
COc1ccccc1-n1c(C)c(C(=O)O)c2cc(OC)c3ccccc3c21 | 4.6*
CC(C)OC(=O)Cn1cnc([N+](=O)[O-])n1 | -0.76
COC(=O)C1=C(C)NC2=C(C(=O)CC(C)(C)C2)C1c1sc2ccccc2c1C (stereo unspecified) | 1.1
Cc1ccc(-c2noc(COc3ccc(Cl)cc3)n2)cc1 | 6.9
CC1(C)CC(=O)C2=C(C1)OC1=C(C(=O)CC(C)(C)C1)C2c1ccc(Br)cc1 | 0.76
Cc1nn(C)c(=O)c2noc(/C=C/c3ccc(Cl)c(Cl)c3)c12 | -0.86
Cc1cc(=O)[nH]c(SCC(=O)N(c2ccccc2)c2ccccc2)n1 | 1.3
O=C1S/C(=C\c2ccc(F)cc2)C(=O)N1c1ccccc1 | 1.3
CC1=C(C(=O)OC2CCCC2)C(c2coc3ccc(Cl)cc3c2=O)C2=C(CCCC2=O)N1 (stereo unspecified) | 0.44
COc1ccc(C2CC(=O)C3=C(C2)Nc2ncnn2C3c2ccccc2)cc1 (stereo unspecified) | 2.9
Cc1ccc2c(c1)CCCN2CC(=O)Nc1ccc(Cl)cc1C(=O)NCc1cccs1 | -0.31
CCn1c(NCCCO)nc2c1c(=O)[nH]c(=O)n2C | 0.94
O=S(=O)(c1cc(Br)c(Br)s1)N1CCCCC1 | 0.86
C=CCOc1c(Cl)cc(C2C(C(=O)OC)=C(C)NC3=C2C(=O)c2ccccc23)cc1OC (stereo unspecified) | 0.02
CC(C)Oc1cc(C(F)(F)F)nc2ccc(CSCCO)cc12 | 0.02
Cn1c(=O)c2c(nc(NC3CCCCC3)n2Cc2ccccc2)n(C)c1=O | 3.6*
COc1cc(C=Nc2ccc(N3N=C(C)CC3=O)cc2)ccc1O | -6.6
COc1ccc(CN2CCN(Cc3c[nH]c4ccccc34)CC2)c(OC)c1 | 2.4
O=C(O)CCCC(=O)Nc1cccc2cccnc12 | 0.9
CN(NC1OC(=O)c2ccccc21)c1ncc(Cl)cc1C(F)(F)F (stereo unspecified) | 0.04
COC(=O)c1sc(N2C(=O)c3oc4ccc(C)cc4c(=O)c3C2c2ccc(F)cc2)nc1C (stereo unspecified) | 0.77
CCOc1ccc(Nc2cc(C)nc3ccc(OC)cc23)cc1 | 2.9
CCC(=O)N1c2ccccc2C(N(C(=O)c2cccs2)c2ccccc2)CC1C (stereo unspecified) | -0.4
O=C(O)C1=C(C(=O)Nc2ccccc2)CCCC1 | 0.14
FC(F)(F)/C(=N\Sc1c(-c2ccccc2)nc2ccccn12)c1ccccc1 | -1.5
SMILES | Dicer processing
COc1ccc(C2C(C(=O)c3cccs3)=C(O)C(=O)N2CCCN(C)C)cc1 (stereo unspecified) | -0.27
COc1ccc(C2Nc3ccc4ccccc4c3C3=C2C(=O)CCC3)cc1OC (stereo unspecified) | 4.5*
O=S(=O)(c1ccc(Cl)cc1)c1ccc(N=Cc2ccccc2O)cc1Cl | 1.5
N=C(N)c1ccc(C(F)(F)F)cc1 | -1.4
C/C(=C/c1cccc2ccccc12)[N+](=O)[O-] | 1.3
O=C1CSC(=O)N1Cc1ccc(CN2C(=O)CSC2=O)cc1 | -0.17
Cn1nc(C(C)(C)C)cc1NC(=O)Nc1ccc(F)cc1 | 2.2
CCCCOC(=O)Nc1nnc(C)s1 | -0.67
COc1ccc(C2CC(=O)C3=C(C2)Nc2ccccc2NC3c2cc(OC)ccc2OC)cc1 (stereo unspecified) | -0.4
O=C1c2cccc3cccc(c23)C(=O)N1c1ccc(Cl)cc1 | 6*
CCCn1c(NCc2cccs2)nc2ccccc21 | 3.1*
COc1ccc(S(=O)(=O)Nc2cccnc2)c(C)c1C | 1.1
O=C(CSc1nc2ccccc2nc1N1CCOCC1)N1CCN(c2ccc(F)cc2)CC1 | 3.9*
CCNC(=S)Nc1sc(C)c(C)c1C(=O)OCC | 5.3*
COCCCNC(=S)NNC(=O)c1ccc(C(F)(F)F)cc1 | -4.6
CC(C)(C)c1ccc(-c2nnc3sc(-c4cnccn4)nn23)cc1 | -1.5
CCN(CC)C(=O)c1sc(NC(=O)c2cc(-c3ccc(C)o3)nc3ccccc23)c(C(N)=O)c1C | -1.4
CCOC(=O)c1ccc(-n2c(C)c3c(OC)cccc(=O)c3c2C)cc1 | 3.8*
Cc1cc(C)n2c(SCC(=O)O)nnc2n1 | -0.62
Cc1cc(SCc2ccccc2)n2ncnc2n1 | 0.18
Cc1noc(C)c1C(=O)N(C(C)C)C(C)C | 9.2
COc1ccc(Cl)cc1/C=C1\N=C(SC)SC1=O | 0.96
COc1ccc(-c2coc3cc4oc(=O)c5ccccc5c4cc23)cc1 | 2.8
C=CCc1cccc(CNc2nc3ccccc3n2CC)c1O | 6.9*
COC(Cn1c(-c2ccccc2)n[nH]c1=S)OC | -1.6
SMILES | Dicer processing
CC1(C)Cc2c(C#N)c(SCCOc3ccccc3)nc(N3CCOCC3)c2CO1 | -0.13
Cc1cc([N+](=O)[O-])nn1CC(=O)Nc1cnc2ccccc2c1 | 3.5*
CC1SC(c2cccnc2)N(c2ccc(Cl)cc2)C1=O (stereo unspecified) | 6.3
Cc1ccc2cc3c(=O)n(C)c4c(c(=O)n(C)c(=O)n4C)c3nc2c1 | -1.1
O=C(CCCSc1nc(-c2ccco2)cc(C(F)(F)F)n1)NC1CCCC1 | 0.82
N/C(CS(=O)(=O)Cc1ccco1)=N\O | 4.5*
COc1ccc(C(=O)N2CCSC2=S)cc1 | 0.68
O=C1CC(Nc2ccc(N3CCOCC3)cc2)C(=O)N1c1ccccc1F (stereo unspecified) | 2.8
COc1ccc(NS(=O)(=O)c2ccc3c(c2)OCCO3)c(OC)c1 | -2.6
CC1CCc2c(sc3[nH]c(=S)n(Cc4ccccc4)c(=O)c23)C1 (stereo unspecified) | 0.5
